# Data taken from PubChem BioAssay AID1159606 (Sanford-Burnham Center for Chemical Genomics, 2016).
# Out of some 360,000 compounds screened, about 7,300 (2%) were called active. This excerpt belongs to a sample that is enriched for actives. Unmarked numbers belong to inactive results. Cut-off read from the data, not from the text of the source: active = inhibition above about 50%; inactive = the rest.
# Assay: inhibitors of TWEAK-Fn14 signaling, primary screen, luciferase reporter cells, uHTS (AID 1159606)
# Conditions: TWEAK-stimulated Fn14 reporter cells, luciferase luminescence, 8 h; at 10 µM; active compounds read high
row,Structure (SMILES),inhibition
1,O=C(Nc1ccc2c(c1)OCCO2)C1c2ccccc2OCC(=O)N1Cc1ccccn1 (configuration not stated),-0.53%
2,COC(=O)[C@]12CCCCC=C1N(Cc1ccco1)C(=O)[C@H](CC(=O)NCCCCc1ccccc1)C2,16.9%
3,Brc1ccc2ncnc(NCc3cccnc3)c2c1,62.2% (active)
4,COc1cc2c(=O)n(C)c3ccccc3c2cc1OC,-37.3%
5,O=C(CCCCCn1c(=S)[nH]c2cc3c(cc2c1=O)OCO3)N1CCN(c2ccc(F)cc2)CC1,-18.2%
6,CC/C(O)=C1\C(=O)CC(C)(C)CC1=NCCc1nc2ccccc2[nH]1,4.19%
7,COC(=O)C1[C@H]2SC(C)(C)C(C(=O)OC)N2C(=O)N1Cc1nc2ccccc2s1 (some centres not stated),10%
8,CCN1CCC2(CC1)N=C(c1ccc(F)cc1)C(=S)N2C(=O)c1ccc(C)cc1,42.7%
9,COc1ccc(CCc2nc(-c3cccs3)no2)cc1,-31.5%
10,CC(C)CN(CC(C)C)CC(O)CN(c1ccccc1)S(=O)(=O)c1ccccc1[N+](=O)[O-] (configuration not stated),16%
11,COc1ccc2nc(Nc3nc(-c4cc5ccccc5oc4=O)cs3)sc2c1,64.4% (active)
12,COc1ccc(N(C)C(=O)CCS(=O)(=O)c2cccc3nsnc23)cc1,36.5%
13,COc1cccc(/C=C/C(=O)OCC(=O)N2CCCc3ccccc32)c1,-1.49%
14,O=C1CCC(=O)N(O)CCCCCNC(=O)CCC(=O)N(O)CCCCCNC(=O)CCC(=O)N(O)CCCCCN1,-10.8%
15,Cn1ccc(=Nc2ccc(NC(=O)c3ccc(N=c4ccn(C)c5ccc([N+](=O)[O-])cc45)cc3)cc2)cc1,11.6%
16,Nc1nnnn1/N=C/c1cc([N+](=O)[O-])ccc1O,-1.63%
17,CCc1nc2ccc(C(=O)NC3CCN(Cc4ccccc4)CC3)cn2c1N(CC)CCOC,-14.1%
18,Cc1cccc(C)c1-n1nnnc1C1(C)CCC(=O)N1CCOc1ccccc1 (configuration not stated),-0.09%
19,CN(C)CCCNC(=O)c1cc(C(=O)Cc2ccc(Cl)cc2)c[nH]1,5.27%
20,CC(C)C[C@@H](COCc1ccc(Cl)cc1)N1CCN(C(=O)c2ccc(Cl)cc2Cl)CCC1=O,-5.63%
21,C[C@H](CO)N1C[C@H](C)[C@H](CN(C)C(=O)Nc2ccc3c(c2)OCO3)Oc2ncc(Br)cc2C1=O,-2.28%
22,COc1cccc(N(CC(=O)NC2CCCCCC2)S(=O)(=O)c2ccccc2)c1,-34.4%

row,Structure (SMILES),inhibition
1,CCOc1ccc(NCCC(=O)c2ccc3c(c2)OCO3)cc1,-3.49%
2,COC(=O)[C@]12CCCCC=C1N(Cc1cccc3ccccc13)C(=O)[C@H](CC(=O)N1CCOCC1)C2,-1.32%
3,COc1ccc(COC[C@H](CC(C)C)N2CCN(C(=O)c3cccc(C(F)(F)F)c3)CCC2=O)cc1,0.93%
4,Cc1cccc(-n2ncc(Cl)c(Cl)c2=O)c1,94.7% (active)
5,O=C1CCC(=O)N1c1ccc(NCCc2ccccc2F)c([N+](=O)[O-])c1,-12.8%
6,CC(C)c1ccc(OCC(O)Cn2cnc3ccccc32)cc1 (configuration not stated),-16.5%
7,Brc1ccc(-c2nn[nH]n2)cc1,5.03%
8,O=C(CCS(=O)(=O)c1ccccc1)Nc1nc2c(s1)CCCC2,22%
9,CCOC(=O)C1CCCN(C(=O)COc2ccc(N(C)S(=O)(=O)c3ccc(C)cc3)cc2)C1 (configuration not stated),9.89%
10,COc1ccccc1-n1c(SCC(=O)Nc2cccc(C(=O)O)c2)nnc1-c1ccccc1O,8.74%
11,CC1(C)CCSC(/C=C/c2ccccc2)=N1,71.7% (active)
12,CCOC(=O)C1CCCN(C(=O)c2cc(-c3cccs3)oc2C)CC1 (configuration not stated),31.6%
13,Clc1ccc(-c2cccc3nccn23)cc1,-3.21%
14,N#Cc1ccccc1NC(=O)c1ccc2c(c1)OCO2,-17.5%
15,Cc1cc(C)cc(NC(=S)NCCc2c[nH]c3ccccc23)c1,7.03%
16,CC(NC(=O)CCCC1CCCCC1)c1ccc(S(N)(=O)=O)cc1 (configuration not stated),11.9%
17,COC(=O)[C@@]1(Sc2ccc(C)cc2)CC(=O)N(c2cccc(SC)c2)[C@@H]1c1ccccc1,69.9% (active)
18,COc1c(C)c2c(c(O)c1C/C=C(\C)CCC(=O)O)C(=O)OC2,-6.73%
19,OCC1(CO)CC2(C1)CC(CO)(CO)C2,15.3%
20,CCC(Sc1nncn1C)C(=O)Nc1nnc(-c2ccc(Cl)cc2)s1 (configuration not stated),2.15%
21,COc1ccc(-n2nnnc2SCC(=O)NCc2cccs2)cc1,-2.38%
22,O=C(NCc1cccc(C(F)(F)F)c1)c1ccc2sc(COCCO)nc2c1,-7.3%

row,Structure (SMILES),inhibition
1,C#CCNC(=O)C[C@@H]1C[C@@]2(C(=O)OCC)CCCC=C2N(Cc2ccco2)C1=O,-4.62%
2,O=C(O)C(F)(F)C(NCc1ccccc1)c1ccccc1 (configuration not stated),-8.01%
3,CCn1c(SCC(=O)Nc2nc(C)cs2)nnc1C(C)NC(=O)c1ccccc1 (configuration not stated),-0.58%
4,C/C=C(/C)C(=O)OC1Cc2c(ccc3ccc(=O)oc23)OC1(C)C (configuration not stated),94.7% (active)
5,CC(=O)N(Cc1cc(=O)[nH]c2ccccc12)c1ccc(C)cc1C,4.2%
6,COC(=O)c1ccc(NCc2cc(O)ccc2O)cc1,88.9% (active)
7,CC1(C)O[C@@H]2CC3C4C[C@H](F)C5=CC(=O)C=CC5(C)C4C(O)CC3(C)[C@]2(C(=O)CO)O1 (some centres not stated),-4.61%
8,CCC(C(=O)OC)n1cnc2scc(-c3ccc(C)cc3)c2c1=O (configuration not stated),0.23%
9,COc1ccc(CCNC(=O)c2c(C)nn(-c3ccccc3)c2Cl)cc1,-12.5%
10,O=C(CN1C(=O)/C(=C\c2ccccc2F)SC1=S)Nc1nc2ccccc2s1,29.6%
11,O=C(CCC(=O)OCc1cccc(C(=O)Oc2ccccc2)c1)Nc1cccc2ccccc12,-15.2%
12,Cn1c(SCC(=O)Nc2ccc(N3CCOCC3)cc2)nnc1C(F)(F)F,-2.56%
13,CC(C)(C)NC(=O)Cn1cnc([N+](=O)[O-])n1,18.3%
14,COc1cc(CC(=O)Nc2nc(-c3ccc(F)c(F)c3)cs2)cc(OC)c1OC,60.3% (active)
15,COc1cc(C(O)c2nc(-c3cnn(C)c3)cs2)ccc1F (configuration not stated),-2.28%
16,COC(=O)COc1ccc(S(=O)(=O)N2CCOCC2)cc1,12.7%
17,Cc1cc(C)n2c(Nc3c(C)cccc3C)c(CCc3ccccc3)nc2n1,-5.1%
18,O=C(C1CCCO1)N1CCN(C(=O)C23CC4CC(CC(C4)C2)C3)CC1 (configuration not stated),-24%
19,CC1=NN(/C(=N\c2nnc(C)s2)Nc2ccccc2)[C@H](c2ccc(C)cc2)S1,-7.27%
20,CCCCNc1c(-c2cccc(Sc3ccc(OC)cc3)c2)nc2ccccn12,53.7% (active)
21,CCc1cc(C(=O)Nc2nnc(C3CC3)s2)sc1C,7.61%
22,CCOc1ccc(N2C(=O)CSC2=NC#N)cc1,11.8%

row,Structure (SMILES),inhibition
1,Cc1cc(C)nc(S/C=C/C(=O)c2ccccc2)n1,93.2% (active)
2,CC(=O)c1cccc(-c2cnc3c(NC=O)cc(-c4ccc(N(C)C)cc4)cn23)c1,19.9%
3,O=C1/C(=C\c2ccc([N+](=O)[O-])cc2)CS(=O)(=O)C/C1=C/c1ccc([N+](=O)[O-])cc1,103% (active)
4,O=c1c2c(ncn1Cc1ccccc1)nc1n2CCC1,-3.28%
5,c1nnc2c3c4c(sc3ncn12)CCC4,58.9% (active)
6,Cc1ccc(S(=O)(=O)c2nc(NCCCn3ccnc3)sc2Cl)cc1,80.5% (active)
7,O=C(COC(=O)/C=C/c1cn(-c2ccccc2)nc1-c1cccnc1)Nc1ccc(Cl)cc1Cl,-65%
8,COc1cc([N+](=O)[O-])ccc1NC(=S)N1CCN(c2ccccn2)CC1,-16.1%
9,Cc1cccc2nc(CSc3nc4[nH]ncc4c(=O)n3-c3cccc(Cl)c3)cc(=O)n12,68.9% (active)
10,Cc1ccc(C(=O)/C=C/Nc2ccc(S(=O)(=O)Nc3onc(C)c3C)cc2)cc1,-32%
11,N#CCSc1nc2c(c(=O)n1Cc1ccccc1)C1(CCCC1)Cc1ccccc1-2,13.4%
12,COCC1CCCCN1C(=O)c1cc(COc2ccc(C)c(C)c2)on1 (configuration not stated),-33.8%
13,Cc1ccccc1Cn1nc(C)c(NC(=O)C(F)(F)F)c1C,-0.38%
14,COC(=O)c1ccc2nc(-c3ccc(C)cc3)c(Cc3ccc(OC)cc3C)n2c1,-18.1%
15,COc1ccc(S(=O)(=O)N2CCCCC2)cc1NC(=O)c1cc([N+](=O)[O-])ccc1N1CCOCC1,0.95%
16,CCc1cccc(CC)c1NC(=S)NCc1ccc2[nH]c(C)cc2c1,12.3%
17,CN(c1ccccc1)S(=O)(=O)c1cc(C(=O)Nc2nc3ccccc3[nH]2)ccc1Cl,78.9% (active)
18,COc1ccc(-c2ccc3[nH]c4c(c3c2)CCN2C[C@H]3[C@H](C)ON(C)[C@H]3C[C@@H]42)cc1,76.2% (active)
19,COC(=O)CC1=NN(c2ccccc2)C(=O)C1,-14.8%
20,NC(=O)[C@H]1CC2(CC(c3cccc(NC(=O)[C@H]4CCC(=O)N4)c3)=NO2)CN1C(=O)c1ccccc1C(=O)c1ccccc1 (some centres not stated),-12.2%
21,COC(=O)C1(C)CC1(c1ccccc1)c1ccccc1 (configuration not stated),7.44%
